Targets with a hit are over-represented here; the source holds about 7,900 in all. About 0.6% of all pairs of compound and target were hits. Values without a mark were called inactive.
How the values were obtained:
Assay in all cases: log2 fold change, soluble protein after heating vs DMSO (PISA); higher = thermal stabilisation; K562 cells, 10 uM, 30 min; active = over 0.2 and 3.5 SD of the protein, either way, in both replicates (recomputed)
[1] = compound: NC(=O)Nc1cc(-c2cccc(F)c2)sc1C(=O)N[C@H]1CCCNC1
Method in brief: (§1)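 Soluble protein was quantified by TMTpro 16plex LC-MS/MS after channel sums were equalised. It was obtained as the supernatant after 21,000xg for 90 min from pooled aliquots of K562 cells (2×10^6 cells/mL, 10 μM compound, 30 min) heated for 3 min across 48°C-58°C and extracted in PBS with 0.5% NP-40 at 4°C. Thermal stability values are relative to control samples and come from duplicates. They are given as log2 fold changes.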

[2] = compound: NC(=O)c1cnc(N[C@@H]2CCCC[C@@H]2N)nc1Nc1cccc(-n2nccn2)c1
Method in brief: as §1

[3] = compound: NC1(c2ccc(-c3nc4ccn5c(=O)[nH]nc5c4cc3-c3ccccc3)cc2)CCC1
Method in brief: as §1

[4] = compound: NCC(=O)Nc1ccc(-n2nc(C(F)(F)F)cc2-c2ccc3c(ccc4ccccc43)c2)cc1
Method in brief: as §1

entinostat = compound: Nc1ccccc1NC(=O)c1ccc(CNC(=O)OCc2cccnc2)cc1 [entinostat]
Method in brief: as §1

vorinostat = compound: O=C(CCCCCCC(=O)Nc1ccccc1)NO [vorinostat]
Method in brief: as §1

citarinostat = compound: O=C(CCCCCCNC(=O)c1cnc(N(c2ccccc2)c2ccccc2Cl)nc1)NO [citarinostat]
Method in brief: as §1

silmitasertib = compound: O=C(O)c1ccc2c(c1)nc(Nc1cccc(Cl)c1)c1ccncc12 [silmitasertib]
Method in brief: as §1

[5] = compound: O=C1NC(=O)C(c2cnc3ccccn23)=C1c1cn2c3c(cc(F)cc13)CN(C(=O)N1CCCCC1)CC2
Method in brief: as §1

[6] = compound: c1cc(OCCN2CCCCC2)cc(-c2n[nH]c3ccc(-c4nnc[nH]4)cc23)c1
Method in brief: as §1

Sequence of UniProt Q13952 (Q13952 whole entry, looked up): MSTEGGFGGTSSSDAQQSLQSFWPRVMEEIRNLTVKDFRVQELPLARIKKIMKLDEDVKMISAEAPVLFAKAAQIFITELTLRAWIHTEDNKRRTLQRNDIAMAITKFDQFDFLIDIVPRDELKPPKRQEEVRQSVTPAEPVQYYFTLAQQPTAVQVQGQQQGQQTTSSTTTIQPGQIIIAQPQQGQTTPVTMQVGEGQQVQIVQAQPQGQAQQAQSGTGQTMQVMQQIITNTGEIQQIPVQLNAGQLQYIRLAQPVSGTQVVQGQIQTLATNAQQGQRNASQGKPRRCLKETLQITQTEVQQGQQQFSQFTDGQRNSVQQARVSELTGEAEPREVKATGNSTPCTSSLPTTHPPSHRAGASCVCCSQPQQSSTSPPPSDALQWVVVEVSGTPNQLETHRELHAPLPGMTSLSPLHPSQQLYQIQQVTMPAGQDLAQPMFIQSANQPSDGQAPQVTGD
Sequence of UniProt O43847 (O43847 whole entry, looked up): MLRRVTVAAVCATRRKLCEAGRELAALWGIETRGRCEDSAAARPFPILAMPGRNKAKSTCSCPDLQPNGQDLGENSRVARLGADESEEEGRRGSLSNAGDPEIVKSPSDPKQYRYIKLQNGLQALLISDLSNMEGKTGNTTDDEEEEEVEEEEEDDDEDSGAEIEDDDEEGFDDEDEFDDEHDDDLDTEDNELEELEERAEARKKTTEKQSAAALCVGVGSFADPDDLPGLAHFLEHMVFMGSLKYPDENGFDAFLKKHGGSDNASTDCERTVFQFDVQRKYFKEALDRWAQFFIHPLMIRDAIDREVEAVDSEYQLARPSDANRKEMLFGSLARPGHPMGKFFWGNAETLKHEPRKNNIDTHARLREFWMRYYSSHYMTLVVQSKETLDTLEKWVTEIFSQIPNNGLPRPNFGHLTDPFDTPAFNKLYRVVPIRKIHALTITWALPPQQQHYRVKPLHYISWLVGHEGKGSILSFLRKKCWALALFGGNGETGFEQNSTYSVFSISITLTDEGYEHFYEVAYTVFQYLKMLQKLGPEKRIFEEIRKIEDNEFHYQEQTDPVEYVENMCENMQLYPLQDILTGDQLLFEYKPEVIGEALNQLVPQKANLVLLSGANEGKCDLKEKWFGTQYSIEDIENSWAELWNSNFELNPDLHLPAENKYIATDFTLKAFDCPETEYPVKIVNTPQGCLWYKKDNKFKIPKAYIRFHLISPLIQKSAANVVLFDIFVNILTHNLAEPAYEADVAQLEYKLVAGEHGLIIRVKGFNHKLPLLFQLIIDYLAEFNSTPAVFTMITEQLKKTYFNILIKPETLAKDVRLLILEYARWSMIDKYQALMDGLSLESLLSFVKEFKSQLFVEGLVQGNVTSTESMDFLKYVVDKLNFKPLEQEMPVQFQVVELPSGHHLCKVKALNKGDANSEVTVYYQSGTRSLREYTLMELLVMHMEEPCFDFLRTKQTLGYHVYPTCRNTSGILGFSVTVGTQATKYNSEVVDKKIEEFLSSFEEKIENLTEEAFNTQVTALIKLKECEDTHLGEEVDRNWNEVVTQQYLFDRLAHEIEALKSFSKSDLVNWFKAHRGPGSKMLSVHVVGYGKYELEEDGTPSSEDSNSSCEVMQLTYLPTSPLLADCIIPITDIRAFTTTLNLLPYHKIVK
Sequence of UniProt Q6VY07 (Q6VY07 whole entry, looked up): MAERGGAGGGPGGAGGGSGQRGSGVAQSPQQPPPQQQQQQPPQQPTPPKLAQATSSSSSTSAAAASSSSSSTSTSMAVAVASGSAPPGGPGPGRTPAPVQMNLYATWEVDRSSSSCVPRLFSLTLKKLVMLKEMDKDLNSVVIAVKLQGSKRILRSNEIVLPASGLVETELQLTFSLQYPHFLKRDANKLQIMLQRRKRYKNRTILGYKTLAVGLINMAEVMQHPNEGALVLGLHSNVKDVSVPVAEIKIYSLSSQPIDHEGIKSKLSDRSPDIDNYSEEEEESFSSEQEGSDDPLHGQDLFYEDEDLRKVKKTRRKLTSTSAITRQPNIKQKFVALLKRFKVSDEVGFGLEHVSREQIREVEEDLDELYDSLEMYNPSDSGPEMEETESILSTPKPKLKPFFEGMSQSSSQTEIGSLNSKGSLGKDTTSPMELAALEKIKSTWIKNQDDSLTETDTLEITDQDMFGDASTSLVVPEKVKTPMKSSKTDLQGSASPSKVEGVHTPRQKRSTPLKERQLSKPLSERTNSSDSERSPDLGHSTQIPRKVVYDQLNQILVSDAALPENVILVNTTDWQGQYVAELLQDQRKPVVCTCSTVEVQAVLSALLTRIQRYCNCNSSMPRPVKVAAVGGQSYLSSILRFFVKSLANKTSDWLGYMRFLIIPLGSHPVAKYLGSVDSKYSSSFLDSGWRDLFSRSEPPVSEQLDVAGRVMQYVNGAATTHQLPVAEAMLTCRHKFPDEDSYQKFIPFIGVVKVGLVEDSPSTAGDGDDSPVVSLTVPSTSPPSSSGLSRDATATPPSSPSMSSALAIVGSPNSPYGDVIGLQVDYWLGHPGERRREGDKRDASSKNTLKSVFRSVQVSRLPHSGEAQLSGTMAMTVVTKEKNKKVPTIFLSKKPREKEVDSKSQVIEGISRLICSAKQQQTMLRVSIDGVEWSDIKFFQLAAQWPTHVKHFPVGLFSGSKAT
Sequence of UniProt Q9BZQ8 (Q9BZQ8 whole entry, looked up): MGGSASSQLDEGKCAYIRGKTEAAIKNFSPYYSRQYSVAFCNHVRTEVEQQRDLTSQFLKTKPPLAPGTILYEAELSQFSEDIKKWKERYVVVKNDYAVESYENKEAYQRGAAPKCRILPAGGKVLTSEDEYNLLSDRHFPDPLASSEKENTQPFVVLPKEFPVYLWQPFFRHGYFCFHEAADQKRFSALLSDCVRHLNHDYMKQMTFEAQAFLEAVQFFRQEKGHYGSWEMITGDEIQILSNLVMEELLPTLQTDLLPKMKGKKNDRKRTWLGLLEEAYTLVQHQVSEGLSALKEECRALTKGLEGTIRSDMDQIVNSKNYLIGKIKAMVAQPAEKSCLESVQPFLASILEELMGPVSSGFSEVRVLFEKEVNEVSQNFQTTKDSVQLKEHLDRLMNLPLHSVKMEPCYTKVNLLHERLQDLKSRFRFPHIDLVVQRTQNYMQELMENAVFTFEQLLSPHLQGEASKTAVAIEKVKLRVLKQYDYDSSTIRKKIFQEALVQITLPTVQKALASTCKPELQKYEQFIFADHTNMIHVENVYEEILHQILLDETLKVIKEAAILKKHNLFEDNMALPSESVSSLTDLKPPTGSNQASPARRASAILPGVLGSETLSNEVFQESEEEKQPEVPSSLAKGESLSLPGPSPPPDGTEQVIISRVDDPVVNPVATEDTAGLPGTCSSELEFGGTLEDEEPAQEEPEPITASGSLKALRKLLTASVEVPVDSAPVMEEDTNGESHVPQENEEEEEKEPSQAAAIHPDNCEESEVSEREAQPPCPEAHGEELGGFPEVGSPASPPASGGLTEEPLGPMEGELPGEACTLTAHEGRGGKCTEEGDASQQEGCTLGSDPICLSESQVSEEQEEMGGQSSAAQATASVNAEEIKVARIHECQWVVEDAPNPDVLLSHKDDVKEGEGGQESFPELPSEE
Sequence of UniProt Q9BRA0 (Q9BRA0 whole entry, looked up): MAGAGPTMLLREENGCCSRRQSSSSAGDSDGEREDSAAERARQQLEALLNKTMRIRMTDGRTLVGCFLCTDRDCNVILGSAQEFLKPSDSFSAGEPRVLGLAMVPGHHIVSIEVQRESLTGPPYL
Sequence of UniProt O95182 (O95182 whole entry, looked up): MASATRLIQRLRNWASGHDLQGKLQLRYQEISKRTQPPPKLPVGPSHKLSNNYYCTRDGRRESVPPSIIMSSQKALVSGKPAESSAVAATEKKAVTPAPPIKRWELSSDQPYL
Sequence of UniProt Q9NXX6 (Q9NXX6 whole entry, looked up): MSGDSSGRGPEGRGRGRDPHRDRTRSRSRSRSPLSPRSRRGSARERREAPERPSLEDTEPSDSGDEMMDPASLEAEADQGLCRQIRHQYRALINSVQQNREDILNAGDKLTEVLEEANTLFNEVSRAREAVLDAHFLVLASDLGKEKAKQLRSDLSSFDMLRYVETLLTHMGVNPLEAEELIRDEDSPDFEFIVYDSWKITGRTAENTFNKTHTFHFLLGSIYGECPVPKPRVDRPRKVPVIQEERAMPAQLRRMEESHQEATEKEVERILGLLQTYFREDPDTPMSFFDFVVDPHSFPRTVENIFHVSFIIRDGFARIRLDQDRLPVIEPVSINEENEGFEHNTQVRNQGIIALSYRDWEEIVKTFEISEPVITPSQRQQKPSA
Sequence of UniProt P00846 (P00846 whole entry, looked up): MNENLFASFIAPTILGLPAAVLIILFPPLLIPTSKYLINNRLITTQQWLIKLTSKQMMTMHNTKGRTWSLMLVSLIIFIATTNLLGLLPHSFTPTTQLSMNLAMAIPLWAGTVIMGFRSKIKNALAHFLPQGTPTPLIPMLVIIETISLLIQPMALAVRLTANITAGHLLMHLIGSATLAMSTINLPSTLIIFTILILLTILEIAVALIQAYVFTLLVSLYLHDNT
Sequence of UniProt Q9UI09 (Q9UI09 whole entry, looked up): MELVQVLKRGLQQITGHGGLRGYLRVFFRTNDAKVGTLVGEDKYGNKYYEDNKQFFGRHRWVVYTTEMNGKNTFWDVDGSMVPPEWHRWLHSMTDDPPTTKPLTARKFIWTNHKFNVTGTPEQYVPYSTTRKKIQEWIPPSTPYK
Sequence of UniProt P56556 (P56556 whole entry, looked up): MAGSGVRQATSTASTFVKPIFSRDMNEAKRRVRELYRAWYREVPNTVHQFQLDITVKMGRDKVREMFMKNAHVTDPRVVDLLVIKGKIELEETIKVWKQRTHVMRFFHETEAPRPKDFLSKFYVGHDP
Sequence of UniProt O60361 (O60361 whole entry, looked up): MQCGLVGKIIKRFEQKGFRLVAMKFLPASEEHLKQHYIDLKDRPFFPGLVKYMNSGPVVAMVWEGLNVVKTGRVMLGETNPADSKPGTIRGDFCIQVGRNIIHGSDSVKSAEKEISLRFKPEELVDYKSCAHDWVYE

| Target | log2 fold change [1] | log2 fold change [2] | log2 fold change [3] | log2 fold change [4] | log2 fold change (entinostat) | log2 fold change (vorinostat) | log2 fold change (citarinostat) | log2 fold change (silmitasertib) | log2 fold change [5] | log2 fold change [6] |
| --- | --- | --- | --- | --- | --- | --- | --- | --- | --- | --- |
| NIBAN1 (UniProt Q9BZQ8) | -0.118 | -0.036 | -0.169 | -0.036 | 0.073 | 0.106 | 0.123 | 0.029 | -0.069 | -0.106 |
| MYH10 isoform 3 (UniProt P35580) | 0.014 | -0.026 | -0.102 | -0.035 | 0.019 | 0.004 | 0.041 | -0.008 | -0.036 | 0.013 |
| NOL11 (UniProt Q9H8H0) | 0.042 | 0.055 | 0.041 | 0.038 | -0.019 | -0.013 | 0.035 | 0.068 | 0.02 | -0.041 |
| NUP160 (UniProt Q12769) | 0.031 | -0.058 | -0.066 | -0.062 | 0.008 | 0.05 | 0.018 | 0.075 | 0.021 | -0.09 |
| MYH11 isoform 2 (UniProt P35749) | 0.056 | 0.018 | -0.017 | 0.046 | 0.015 | 0.121 | 0.027 | -0.003 | -0.009 | -0.034 |
| MT-ATP6 (UniProt P00846) | -0.003 | -0.007 | 0.197 | 0.081 | -0.018 | -0.007 | 0.097 | -0.005 | 0.037 | -0.04 |
| NAA38 isoform 2 (UniProt Q9BRA0) | -0.064 | -0.029 | -0.105 | 0.026 | -0.009 | -0.041 | -0.152 | 0.017 | 0.038 | -0.264 |
| NSMCE4A (UniProt Q9NXX6) | 0.181 | 0.059 | 0 | -0.023 | -0.087 | -0.155 | -0.018 | 0.149 | -0.038 | -0.067 |
| MON1B (UniProt Q7L1V2) | 0.015 | -0.045 | -0.312 (active) | -0.053 | -0.018 | -0.001 | 0.056 | 0.032 | 0.052 | -0.081 |
| NME2P1 (UniProt O60361) | 0.07 | -0.146 | -0.124 | -0.306 | -0.01 | 0.036 | -0.114 | 0.048 | -0.011 | -0.161 |
| PACS1 (UniProt Q6VY07) | 0 | 0.041 | -0.081 | -0.01 | 0.004 | 0.022 | -0.012 | -0.074 | 0.062 | -0.113 |
| OTUD6B (UniProt Q8N6M0) | -0.122 | -0.121 | -0.167 | -0.064 | 0.022 | 0.215 | -0.013 | 0.059 | -0.065 | -0.053 |
| MRPS10 (UniProt P82664) | -0.014 | 0.004 | -0.052 | 0.011 | -0.033 | 0.057 | 0.07 | -0.048 | 0 | -0.08 |
| NME7 (UniProt Q9Y5B8) | 0.159 | -0.13 | -0.184 | 0.057 | 0.159 | 0.145 | 0.03 | 0.071 | 0.05 | 0.186 |
| NFYC (UniProt Q13952) | 0.008 | -0.079 | -0.054 | -0.027 | -0.034 | -0.057 | -0.002 | 0.024 | -0.058 | -0.044 |
| NDUFA6 (UniProt P56556) | -0.023 | 0.028 | -0.113 | -0.083 | 0.056 | 0.118 | 0.036 | -0.016 | -0.131 | -0.011 |
| NDUFA12 (UniProt Q9UI09) | -0.018 | -0.038 | -0.227 | -0.061 | 0.04 | 0.077 | 0.07 | -0.052 | 0.004 | -0.033 |
| OSBP (UniProt P22059) | -0.007 | 0.019 | -0.17 | -0.036 | 0.024 | 0.013 | 0.03 | 0.014 | -0.131 | -0.066 |
| NDUFA7 (UniProt O95182) | 0.019 | 0.005 | -0.108 | -0.059 | 0 | 0.012 | 0.008 | -0.037 | -0.047 | -0.039 |
| MRPS9 (UniProt P82933) | -0.03 | -0.011 | -0.117 | 0.018 | 0.008 | 0.167 | 0.035 | -0.083 | -0.019 | -0.081 |
| NOP2 isoform 4 (UniProt P46087) | 0.205 | 0.241 | 0.408 | 0.3 | -0.163 | 0.014 | -0.04 | 0.288 | 0.344 | -0.095 |
| NA, A0A0B4J2A0 | -0.025 | 0.029 | -0.061 | 0.031 | 0.029 | 0.05 | 0.029 | 0.017 | -0.059 | -0.012 |
| NRDC isoform 2 (UniProt O43847) | -0.01 | -0.044 | -0.057 | -0.036 | 0.043 | 0.04 | 0.024 | 0.025 | -0.05 | -0.06 |
| NUCKS1 (UniProt Q9H1E3) | -0.405 (active) | 0.035 | 0.014 | 0.04 | -0.01 | -0.08 | -0.022 | -0.008 | -0.044 | 0.079 |
| NSUN2 (UniProt Q08J23) | 0.029 | -0.246 | -0.106 | -0.027 | 0.01 | 0.137 | 0.013 | 0.046 | -0.026 | -0.075 |
| NMRAL1 (UniProt Q9HBL8) | 0.391 | 1.06 (active) | 0.717 | -0.16 | -0.052 | -0.139 | -0.151 | 0.018 | -0.005 | 0.374 |
| MKNK1 (UniProt Q9BUB5) | 0.226 | -0.157 | -0.158 | -0.059 | -0.026 | -0.025 | 0.025 | 0.012 | 0.019 | -0.042 |
| OSBPL8 (UniProt Q9BZF1) | -0.06 | -0.03 | 0.063 | 0.042 | 0.012 | 0.049 | 0.005 | 0 | 0.079 | -0.129 |
| NEU1 (UniProt Q99519) | -0.081 | -0.088 | -0.114 | -0.057 | 0.003 | 0.159 | 0.087 | 0.04 | -0.066 | -0.063 |

Source: the supplement of paper PMC10849652
